{
  "source": "PubChem BioAssay (NCI)",
  "note": "This is part of a sample that, as a whole, favours compounds with a hit. Of some 83,000 tested, about 20% had one in any assay.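 How to read the values: 0–100, growth inhibition (40 = 60% inhibited); 0, no net growth; -100 to 0, cell death (-40 = 40% of starting cells died; -100 = all dead).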 Calls of active or inactive are those of the source. The calls were made as follows: active = growth percent below 10; inactive = the rest.",
  "data": [
    {"test_system": "HL-60(TB) leukemia", "assay": "NCI-60 one-dose screen, 48 h (100 = growth as untreated, 0 = no growth, -100 = all killed)", "settings": "10 µM unless noted", "values": [
      {"smiles": "N=c1sc2ccccc2n1CC(=O)O", "growth": "114% (inactive)"},
      {"smiles": "C[N+](C)(C)c1ccc(CC2c3ccccc3-c3ccccc32)cc1", "growth": "47.8% (inactive)"},
      {"smiles": "Cc1cccc2c(=O)c3c(sc12)c(NCCNCCO)nc1ccccc13", "growth": "-58.4% (active)"},
      {"smiles": "N#Cc1c(NN)n(C2OC(CO)C(O)C2O)c2ncnc(N)c12", "note": "(stereo not given)", "growth": "-52.1% (active)"},
      {"smiles": "Cc1ccc2c(n1)C(=O)C(Cl)=C(Nc1ccccc1C(C)C)C2=O", "growth": "-15.3% (active)"},
      {"smiles": "Nc1cc2c3c(cccc3c1)C(=O)N(CCN1CCCC1)C2=O", "growth": "1.24% (active)"},
      {"smiles": "CC1=C2[C@@H](CC1)[C@]1(C)O[C@@](C(C)C)(C[C@H]1OC(=O)CO)[C@H]2OC(=O)C1CC1c1ccccc1", "note": "(stereo not given in full)", "growth": "89.8% (inactive)"},
      {"smiles": "COc1cc(-c2cc(-c3ccc(Nc4ncnc5cc(Cl)ccc45)cc3)nc(N3CCCCC3)n2)cc(OC)c1OC", "growth": "91.6% (inactive)"},
      {"smiles": "OCCOCC(F)(F)F", "growth": "-0.411% (active)"},
      {"smiles": "COc1cc2c(cc1OCCCN1Cc3ccc(OCCCCC(=O)N4CCC(CCN5CCCC5)CC4)cc3C1)N=C(N)C21CCCC1", "growth": "84.9% (inactive)"},
      {"smiles": "O=C(/C=C/c1cc2ccccc2[nH]c1=O)c1ccc(O)cc1", "growth": "16% (inactive)"},
      {"smiles": "NC(=O)c1c(NC(=O)c2cccs2)sc2c1CCC(=O)C2", "growth": "2.73% (active)"},
      {"smiles": "Nc1cnc(C(=O)NNc2nc3cc(F)ccc3n3cccc23)cn1", "growth": "12.1% (inactive)"},
      {"smiles": "CS(=O)(=O)OC1CC(n2ccc(=O)[nH]c2=O)OC1COC(c1ccccc1)(c1ccccc1)c1ccccc1", "note": "(stereo not given)", "growth": "97.6% (inactive)"},
      {"smiles": "CC(C)(C)c1ccc(CCO)cc1", "growth": "86.6% (inactive)"}
    ]}
  ]
}
